# An excerpt weighted towards active compounds, which were near 0.99% of everything screened.
# TRPV1 PAM: potentiators of human vanilloid receptor 1 (TRPV1); potentiation, % at 8.33 µM; 0.02% of 320,000 active; TRPV1-expressing cells, Fluo-8 calcium influx, capsaicin EC20 potentiation; in the data active = potentiation above about 80%; inconclusive = between about 30% and that limit; also: 0% is about no effect
# Target sequence (Q8NER1 whole entry, looked up): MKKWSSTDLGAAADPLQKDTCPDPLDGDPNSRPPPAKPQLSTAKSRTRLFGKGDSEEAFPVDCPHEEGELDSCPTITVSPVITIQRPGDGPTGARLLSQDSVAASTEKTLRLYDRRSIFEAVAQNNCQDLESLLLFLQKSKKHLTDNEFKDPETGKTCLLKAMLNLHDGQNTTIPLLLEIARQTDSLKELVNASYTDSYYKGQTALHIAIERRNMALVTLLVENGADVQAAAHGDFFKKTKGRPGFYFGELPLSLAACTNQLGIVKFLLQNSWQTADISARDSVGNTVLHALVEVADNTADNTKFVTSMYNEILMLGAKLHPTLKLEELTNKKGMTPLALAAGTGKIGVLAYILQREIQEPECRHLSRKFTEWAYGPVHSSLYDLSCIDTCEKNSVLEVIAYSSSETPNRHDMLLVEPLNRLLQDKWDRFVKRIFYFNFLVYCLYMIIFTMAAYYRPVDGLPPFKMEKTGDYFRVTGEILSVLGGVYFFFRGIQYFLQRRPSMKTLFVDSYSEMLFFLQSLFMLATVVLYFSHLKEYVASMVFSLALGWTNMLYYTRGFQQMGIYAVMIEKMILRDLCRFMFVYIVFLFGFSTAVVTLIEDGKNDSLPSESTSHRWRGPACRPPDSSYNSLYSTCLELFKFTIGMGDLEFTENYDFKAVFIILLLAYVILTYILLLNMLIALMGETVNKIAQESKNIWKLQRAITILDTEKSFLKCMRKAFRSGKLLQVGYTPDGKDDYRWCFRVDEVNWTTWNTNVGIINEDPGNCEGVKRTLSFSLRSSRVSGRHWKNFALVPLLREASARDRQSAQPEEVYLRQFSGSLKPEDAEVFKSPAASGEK
#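 TRPV1-expressing cells were cultured overnight at 35.5C and loaded with Fluo-8 calcium dye for 40 to 90 min at room temperature. After a 10 s baseline, compound was added and calcium influx was read kinetically for 3 min (ex 480/em 520 nm).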
# TRHR agonist: TRH receptor (human) agonism; P34981; TRHR cells, calcium flux fluo-8, FDSS agonist mode; activation, % at 2 µM; 0.18% of 360,000 active; AID 493084; in the data active = activation above about 30%; also: 0% is about no effect
#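 TRHR-expressing cells loaded with fluo-8 calcium dye; 23 nL library compound pin-transferred, kinetic FDSS fluorescence (Ex 480/Em 530) recorded about 180 s for agonist-induced calcium release, before a 10 nM TRH EC20 addition for potentiator mode.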
# TRPML1 blocker: blocks the human TRPML1 channel; AID 624415; 0.02% of 390,000 active; activity change, negative = inhibition, % (no concentration beside the values); Q9GZU1; TRPML1-inducible cells, Ca2+ dye fluorescence, FDSS; stronger effect = lower value; inhibition of EC80 agonist-evoked calcium signal; in the data active = activity change below about -50%; inconclusive = between about -30% and that limit;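 also: stimulus is agonist 54-4 at its EC80 concentration; % is scaled to controls: 0 for no effect and ±100 for the full control effect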
#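 Tet-induced TRPML1-DL cells loaded with Ca8 no-wash calcium dye were read kinetically on FDSS. Compound addition was followed by EC80 agonist 54-4 (4 uM final); inhibition was read over 110 s.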
# TRHR PAM: allosterically enhances the human TRH receptor; P34981; TRHR cells, fluo-8 calcium fluorescence, EC20 TRH enhancement; enhancement, % at 2 µM; 0.66% of 360,000 active; in the data active = enhancement above about 30%; also: 0% is about no effect
#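 Enhancer read-out: after compound pinning and an initial kinetic agonist-mode read, an EC20 of TRH (10 nM final) was injected and fluo-8 calcium signal (Ex 480/Em 530) followed at 1 s/cycle for 100 cycles in TRHR-expressing cells.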
# TRPML1 ag: human mucolipin-1 channel agonism | TRPML1-expressing cells, Ca2+ dye fluorescence, FDSS | activation, % (concentration not given with the values) | Q9GZU1 | 0.12% of 410,000 active; in the data active = activation above about 50%; inconclusive = mostly about 30% to 49%; also: 0% is about no effect
#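 Calcium fluorescence on an FDSS kinetic reader gave the read-out. Tet-induced TRPML1-DL cells were plated overnight, dye-loaded (Ca8 with quencher, 45-90 min, room temperature, dark), then read 110 s after compound addition, and again 110 s after 4uM final 54-4 (EC80).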
# TRPV1 ag: human TRPV1 agonism | 0.19% of 320,000 active | AID 540275 | TRPV1-expressing cells, Fluo-8 calcium influx, agonist mode | activation, % at 8.33 µM | Q8NER1; in the data active = activation above about 80%; inconclusive = between about 30% and that limit; also: 0% is about no effect
#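 Fluo-8 calcium influx in TRPV1-expressing cells, kinetic read (ex 480/em 520 nm). Compound added and read 3 min for agonist activity, followed by capsaicin at EC20 final and 2 min further read for enhancement.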
# * = called active by the depositor; ? = inconclusive; · = not tested or not shown.
SMILES,TRPV1 PAM,TRHR agonist,TRPML1 blocker,TRHR PAM,TRPML1 ag,TRPV1 ag
COc1ccc(NC(=O)c2sc3nc4n(c(=O)c3c2C)CCC4)cc1Cl,·,0,22,-7,0,·
Cc1ccc2c(c1)c1c3n2CCN(C(=O)c2ccc(C(F)(F)F)cc2)C3CCC1 (configuration not stated),·,0,-28,-6,56*,·
CCOc1ccc(/C=C(\C#N)C(=O)c2c(C)[nH]c3ccccc23)cc1OC,15,1,8,36*,0,-1
CC(=O)N1CCc2cc(S(=O)(=O)N3CCN(S(=O)(=O)c4c(F)cccc4F)CC3)ccc21,·,-2,·,7,·,·
O=C(NNC1=NS(=O)(=O)c2ccccc21)c1ccc(Cl)cc1,5,0,-1,3,2,1
Cc1ccc(NC(=O)CN2C(=O)c3ccccc3Sc3ccc(C(=O)N4CCOCC4)cc32)c(Cl)c1,·,0,9,-3,1,·
O=C1c2ccccc2C(Nc2cccnc2)N1Cc1ccccc1Cl (configuration not stated),22,-1,5,33*,1,6
CCCOc1cc(N(CC)CC)ccc1/C=C(/C#N)c1nc2ccc(C)cc2[nH]1,-10,32*,32,9,?,?
O=C(Nc1ccc(C(F)(F)F)cc1)c1ccc2ncsc2c1,9,1,19,-21,0,90*
CCOc1ccc(CCNS(=O)(=O)c2cc(Br)cc3c2N(C(C)=O)CC3)cc1OCC,·,0,33,16,4,·
Cc1ccc(C(=O)N2CCn3c4c(c5cc(C)ccc53)CCCC42)cc1 (configuration not stated),·,-1,3,3,2,·
Cc1ccc(S(=O)(=O)NCC(=O)NC2CCCCCC2)cc1,-11,0,-8,34*,0,?
Cc1ccc(S(=O)(=O)Nc2ccc(Cl)cc2)cc1NC(=O)c1cc2c(s1)CCCC2,12,0,4,32*,3,-3
COc1ccccc1CNC(=O)CCc1c(C)nn(-c2ccc(N3CCCCC3)nn2)c1C,·,0,-6,11,0,·
COCCCc1cc(F)c(S(=O)(=O)N2CCN(S(=O)(=O)c3ccc4c(c3)OCCO4)CC2)cc1F,·,2,·,-1,·,·
Cc1cc(C)nc(Nc2n[nH]c(Cc3ccccc3)n2)n1,?,18,·,75*,·,2
COc1ccccc1C(=O)OCn1nnc2ccccc2c1=O,7,0,-1,-3,0,0
CCCNC(=O)Cn1c(=O)/c(=C\c2ccc(-c3ccc([N+](=O)[O-])cc3)o2)s/c1=C\C(=O)C(C)(C)C,18,98*,-13,-21,127*,?
CCc1ccccc1-n1nnc(-c2nsc(NC(=O)c3ccc(C)c(C)c3)n2)c1C,·,34*,-27,-6,10,·
CCC1(c2ccc(F)cc2)NC(=O)N(CC(=O)Nc2ccccc2C)C1=O (configuration not stated),1,3,23,3,5,3
CN(C)c1c(Cl)cc(/C=C/c2ccnc3ccccc23)cc1Br,·,·,·,·,-1,·
COc1ccc(C(=O)Oc2ccc(C3NC(=O)c4c(sc5c4CCN(C)C5)N3)cc2OC)cc1 (configuration not stated),·,50*,7,7,6,·
O=C(CCSc1ccc(Cl)cc1)c1ccco1,-6,-1,0,-2,2,7
Cc1cc(N2CCCCC2)nc(N)n1,-9,42*,-10,-5,56*,18
NC(=O)c1cc2ccc(O)cc2oc1=NCc1ccccc1,1,26,-15,0,59*,22
SMILES,TRPV1 PAM,TRHR agonist,TRPML1 blocker,TRHR PAM,TRPML1 ag,TRPV1 ag
Cc1nnc(NC(=O)C2CC(=O)N(c3ccc4c(c3)OCCO4)C2)s1 (configuration not stated),-13,0,-11,35*,0,0
Cc1c(NC(=O)/C(C#N)=C/c2ccc(-c3ccc(Cl)cc3)o2)c(=O)n(-c2ccccc2)n1C,18,0,-9,3,0,-4
COc1ccc(C(=O)N(C)C2CCCN(Cc3ccccc3F)C2)cc1OC (configuration not stated),82*,0,4,2,-1,-3
CCC(CO)Nc1ncnc2onc(-c3ccc(F)cc3)c12 (configuration not stated),0,0,-19,40*,0,2
COc1ccc(/C=N/n2c(-c3cc(C)[nH]n3)n[nH]c2=S)cc1,3,-1,8,1,0,1
COc1cc(OC)c(/C=C/c2ccc3ccccc3[n+]2[O-])c(OC)c1,·,·,·,·,-1,·
Cc1ccc2nc(/C(C#N)=C/c3ccc(-c4ccc(F)cc4F)o3)[nH]c2c1,·,52*,-1,-4,22,·
COC(=O)c1[nH]c2ccc(C)cc2c1NC(=O)CN1CCCC(C)(C)C1,-12,0,33,3,0,89*
Nc1ccc(Cc2ccc(C=O)cc2)cc1,·,·,·,·,3,·
O=C(N/N=C/c1cccnc1)c1ccc2c(c1)OCO2,-36,0,15,-1,0,90*
O=C1CN(C(=O)COc2ncnc3ccccc23)c2ccccc2N1,1,17,-4,-10,1,-1
CCc1ccccc1NC(=O)Cn1c(=O)n(Cc2ccc(OC)cc2)c(=O)c2oc3ccccc3c21,·,-1,-25,35*,1,·
COc1ccc(N(C)S(=O)(=O)c2ccc(C)cc2)c([N+](=O)[O-])c1,-5,0,14,0,3,15
CCOC(=O)c1ccc(N2C(=O)c3n[nH]c(-c4ccco4)c3C2c2ccc(F)cc2)cc1 (configuration not stated),·,5,6,7,1,·
Cc1ccc(NC(=O)CSc2nccn2Cc2ccco2)cc1Cl,·,-1,5,35*,1,·
CSc1ccc(/C=C2\C(=N)N3N=C(CC(=O)N4CCOCC4)SC3=NC2=O)cc1,1,1,-13,-5,0,-1
Cc1ccc(/C=C/c2nc3ccccc3[nH]2)cc1,·,-1,-2,8,2,·
COC(=O)c1ccc(C(=O)OC)c(NC2=NS(=O)(=O)c3ccccc32)c1,0,-2,10,0,-1,-21
CC(NC(=O)CSc1nnc(-c2cc3cc(Cl)ccc3o2)n1C)c1ccccc1 (configuration not stated),-33,0,11,32*,1,-2
C=CCNC(=O)c1sc(-c2ccccc2)nc1C,-7,0,-9,39*,2,?
COc1ccc(N2CCN(C(C)C(=O)Nc3nnc(C)s3)CC2)cc1 (configuration not stated),8,1,-1,32*,2,-1
CCn1c(/C=C/c2ccc(O)c(O)c2)nc2ccccc2c1=O,13,8,0,34*,0,1
N#Cc1cccc(S(=O)(=O)N2CCN(S(=O)(=O)c3ccc4c(c3)OCCO4)CC2)c1,·,0,·,-6,0,·
O=C(NCc1ccco1)c1ccc([N+](=O)[O-])o1,-7,0,-8,69*,0,-1
CSCCC(c1nnnn1-c1c(C)cccc1C)N1CCN(C/C=C/c2ccccc2)CC1 (configuration not stated),·,·,·,·,69*,·

# Screening data deposited in PubChem BioAssay by National Center for Advancing Translational Sciences (NCATS).
